This note sets out measurements from PubChem BioAssay (Tox21).

“And” between values parts separate entries of the source, which are not always exact repeats. Equal values may be shown once. Records with an inconclusive call do not appear. Where a call stands in place of a potency, no number is given. The source made the active and inactive calls. Calls come from the whole dose curve; as a rule, active = well fitted inhibition curve with a large enough effect in the repeat runs; inconclusive = weak or mixed curves; inactive = flat fitted curve, though single readings scatter.

Chain of Luciferin 4-monooxygenase (Photinus pyralis) (P08659 whole entry, looked up): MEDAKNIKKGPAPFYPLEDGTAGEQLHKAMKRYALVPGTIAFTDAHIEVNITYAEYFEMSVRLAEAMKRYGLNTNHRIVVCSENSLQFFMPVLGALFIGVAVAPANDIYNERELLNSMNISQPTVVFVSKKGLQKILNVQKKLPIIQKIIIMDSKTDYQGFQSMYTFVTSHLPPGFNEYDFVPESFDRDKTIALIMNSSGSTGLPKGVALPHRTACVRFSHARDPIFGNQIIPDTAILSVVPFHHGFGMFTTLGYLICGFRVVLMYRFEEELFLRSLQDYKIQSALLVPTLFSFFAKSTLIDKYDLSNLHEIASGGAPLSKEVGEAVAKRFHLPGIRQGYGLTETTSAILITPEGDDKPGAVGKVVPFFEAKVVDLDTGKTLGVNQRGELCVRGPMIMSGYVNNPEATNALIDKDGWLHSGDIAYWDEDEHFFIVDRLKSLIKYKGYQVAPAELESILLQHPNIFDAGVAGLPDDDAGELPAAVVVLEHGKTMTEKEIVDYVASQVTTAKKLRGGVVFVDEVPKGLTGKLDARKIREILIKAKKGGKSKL

The test concerns the target Luciferin 4-monooxygenase (Photinus pyralis) (UniProt P08659). As to the kind of experiment: qHTS assay to identify small molecule inhibitors of firefly luciferase (AID 1224835). Note: nearly all actives have a fitted effect of over 25% in size. The following applies: purified P. pyralis luciferase, luminescence inhibition; series mostly up to 115 µM. The text has this:
U.S. Tox21 Program National Center for Advancing Translational Sciences [NCATS] NIH Chemical Genomics Center [NCGC] U.S. Environmental Protection Agency [EPA] National Institutes of Environmental Health Sciences [NIEHS] National Toxicology Program [NTP] U.S. Food and Drug Administration [FDA] Tox21 Assay Overview: Firefly (Photinus pyralis) luciferase is one of the most commonly used transcriptional reporters. Firefly luciferase reporter-gene assays are generally considered one of the most sensitive assay types (Wood, 1995; Wood, 1998). However, it was initially observed, in 1991, by Thompson et al., that compounds that resemble the substrates of firefly luciferase (FLuc) can act as competitive inhibitors of the enzyme, and that these compounds, upon interaction with luciferase in the cell, can actually stabilize the protein and increase its half-life. Previous profiling work by other groups to determine the prevalence of compounds that affect FLuc enzymatic activity (PubChem AID 411) identified that ~3% of the MLSMR library (then at ~72K) inhibited FLuc. […] Thus the Tox21 10K library is profiled for activity against FLuc using a biochemical assay of purified FLuc and KM concentrations of FLuc substrates (D-luciferin and ATP).
These assay plates were then treated with 23nL of compound or DMSO using a Kalypsys pin tool, which allows for delivery of a 6-point interplate titration of each compound to the assay plate (quantitative HTS.) 1 uL of firefly luciferase mix (containing 50 mM Tris acetate, pH 7.6, 0.04 uM P. pyralis luciferase, 0.01% Tween, 0.05% BSA and dH2O) was then delivered by FRD to each well. Luciferase activity was then measured using a ViewLux CCD imager.
Turning to `O=c1c(C2CC(c3ccc(-c4ccc(Br)cc4)cc3)Cc3ccccc32)c(O)sc2ccccc12` (stereo not given), the Potency entry was “inactive”. In the case of `CC(C)CC(C)Nc1ccc(Nc2ccccc2)cc1` (stereo not given), the Potency is 39.3 µM (active). Regarding `CSCCCN=C=S`, the Potency entry is “inactive”. Under `Nc1ccccc1C(=O)Oc1ccc2ccccc2c1` stands 1.78 µM (active); under `Oc1ccc2ccc3cccc4ccc1c2c34`, 79.6 µM (active). Under `CCSC(C)CC1CC(=O)C(/C(CC)=N/OC/C=C/Cl)=C(O)C1` (stereo not given) stands “inactive”; under `ClC1=C(Cl)C2(Cl)C3C(Cl)C(Cl)CC3C1(Cl)C2(Cl)Cl` (stereo not given), “inactive”. Take `CC(c1ccc(O)cc1)c1ccc(O)cc1`: the Potency is 74.7 µM (active) and 44.8 µM (active). Then `CC1(C)[C@H](C(=O)O[C@H](C#N)c2cccc(Oc3ccccc3)c2)[C@@H]1/C=C(\Cl)C(F)(F)F`, with “inactive”; and `CCCN(CCC)CCc1c[nH]c2ccccc12`, with “inactive”; and `FC(F)(F)c1cccc(C2=CCN(CCc3ccc4ccccc4c3)CC2)c1`, with “inactive”.

In the case of `CC1(C)C(/C=C(\Cl)C(F)(F)F)C1C(=O)OC(C#N)c1cccc(Oc2ccccc2)c1` (stereo not given), the Potency result was “inactive”. Then `CC(C)CBr`, with “inactive”; and `CC(C)OC(=O)C(O)(c1ccc(Cl)cc1)c1ccc(Cl)cc1`, with “inactive”; and `c1ccc(Nc2ccc3ccccc3c2)cc1`, with 22.3 µM (active) and 31.7 µM (active).

On to `CC(C)(C)c1cc([N+](=O)[O-])cc(C(C)(C)C)c1O`, for which the Potency result is “inactive”. As to `N#C/C=C/c1ccccc1`, the Potency result is “inactive”.

As to `CC1(c2ccc(Oc3ccccc3)cc2)OC(=O)N(Nc2ccccc2)C1=O` (stereo not given), the Potency entry is “inactive”. `CC(C)(C)c1ccc(CSc2cnn(C(C)(C)C)c(=O)c2Cl)cc1`: the Potency result is “inactive”. Then `O=C1c2ccccc2C(=O)C1C(=O)C(c1ccccc1)c1ccc(Cl)cc1` (stereo not given), with “inactive”; and `c1ccc2c(c1)[nH]c1cnccc12`, with “inactive”.

For `ClC(Cl)=C(Cl)Cl`, the Potency entry is “inactive”.

For `CC(C)CC(C)(c1ccc(O)cc1)c1ccc(O)cc1`, the Potency entry is “inactive”. `BrCBr`: the Potency entry was “inactive”.

`CC1CCC(C(C)C)C(OC(=O)c2ccccc2N)C1` (stereo not given): the Potency result is “inactive”. Regarding `CC(C)[C@H](C(=O)O[C@H](C#N)c1cccc(Oc2ccccc2)c1)c1ccc(Cl)cc1`, the Potency result is “inactive”. On to `CCOCCOC(C)=O`, for which the Potency entry is “inactive”.

For the molecule `CCOP(=S)(OCC)SCS(=O)(=O)CC`, the Potency result was “inactive”. As for `COC(=O)N(C(=O)N1COC2(C(=O)OC)Cc3cc(Cl)ccc3C2=N1)c1ccc(OC(F)(F)F)cc1` (stereo not given), the Potency result is “inactive”. Under `CC(C)(COCC1CO1)COCC1CO1` (stereo not given) stands “inactive”; under `CCCCCCCCCCCCCCCCCCn1cc[n+](C)c1`, “inactive”; under `COCC(=O)N(c1c(C)cccc1C)[C@H](C)C(=O)OC`, “inactive”. As to `Cc1cc(SCc2sc(-c3ccc(C(F)(F)F)c(F)c3)nc2C)ccc1OCC(=O)O`, the Potency was 44.8 µM (active). As for `S=C(SSC(=S)N1CCCCC1)N1CCCCC1`, the Potency was 1.74 µM (active).

For the molecule `ClCCN1CCOCC1`, the Potency result is “inactive”. For `O=C(Nc1ccc2[nH]ccc2c1)c1cc2cc(F)ccc2n1Cc1cccc(F)c1`, the Potency result is “inactive”. Take `C[C@]12CC[C@H]3[C@@H](CCC4=CC(=O)CC[C@@]43C)[C@@H]1CC[C@@H]2O`: the Potency entry is “inactive”. Consider `Clc1ccc(C(c2ccccc2Cl)C(Cl)(Cl)Cl)cc1` (stereo not given), for which the Potency entry is “inactive”.

Regarding `[Hg+2].[I-].[I-]`, the Potency is 4.48 µM (active). Under `ClCc1ccc(Cl)cc1Cl` stands “inactive”.
